Experimental data taken from PubChem BioAssay (EPA / NIEHS).
The source made the active and inactive calls. The calls were made as follows: active = hit-call score of the fitted dose curve at least 0.9, where 1 is the maximum; inactive = score below 0.9.

Assay: ATG_M_19_CIS: Attagene CIS-FACTORIAL HepG2 Assay for M19 Transcription Factor (Internal Marker) (AID 2282939)
Conditions: HepG2 Attagene CIS-FACTORIAL M19 internal marker reporter; actives raise or lower the signal
Outline: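 Transfect HepG2 with MRTU reporter library → dose chemical, 24 h → isolate total RNA, reverse-transcribe with oligo(dT) → PCR, 6-FAM label, HpaI cut (2 h, 37 C) → capillary electrophoresis. Bidirectional fit vs DMSO.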

Compound	outcome	AC50
Cc1[nH]cnc1C[C@H]1CCc2c(C)c3ccccc3n2C1=O	inactive	–
CC(C)CCCCCCCOC(=O)CCCCC(=O)OCCCCCCCC(C)C	inactive	–
O=P(OC(CCl)CCl)(OC(CCl)CCl)OC(CCl)CCl	–	149 µM (active)
CN(C)c1ccc(Cc2ccc(N(C)C)cc2)cc1	inactive	–
CC(C)=CCCC(C)=CC=O	inactive	–
COC(=O)c1ccccc1O	inactive	–
O=C1CCC(N2C(=O)c3ccccc3C2=O)C(=O)N1 (centres undefined)	inactive	–
CC(C)CC(C)(O)C#CC(C)(O)CC(C)C (centres undefined)	inactive	–
CCC(C)(C)C(=O)O[C@H]1C[C@@H](C)C=C2C=C[C@H](C)[C@H](CC[C@@H]3C[C@@H](O)CC(=O)O3)[C@H]21	inactive	–
CC(C)(O)c1coc(S(=O)(=O)NC(=O)Nc2c3c(cc4c2CCC4)CCC3)c1	inactive	–
O=C(OC[C@H]1O[C@@H](OC(=O)c2cc(O)c(O)c(OC(=O)c3cc(O)c(O)c(O)c3)c2)[C@H](OC(=O)c2cc(O)c(O)c(OC(=O)c3cc(O)c(O)c(O)c3)c2)[C@@H](OC(=O)c2cc(O)c(O)c(OC(=O)c3cc(O)c(O)c(O)c3)c2)[C@@H]1OC(=O)c1cc(O)c(O)c(OC(=O)c2cc(O)c(O)c(O)c2)c1)c1cc(O)c(O)c(OC(=O)c2cc(O)c(O)c(O)c2)c1	inactive	–
Cn1cnc([N+](=O)[O-])c1Sc1ncnc2nc[nH]c12	inactive	–
O=C(O)CC(O)C(=O)O (centres undefined)	inactive	–
CC[C@H](C)C(=O)O[C@H]1C[C@@H](C)C=C2C=C[C@H](C)[C@H](CC[C@@H]3C[C@@H](O)CC(=O)O3)[C@H]21	inactive	–
O=c1n(CC2CO2)c(=O)n(CC2CO2)c(=O)n1CC1CO1 (centres undefined)	inactive	–
COCCOc1cc2cc(C(=O)NC3CCN(C(C)C)CC3)n(CC(=O)Nc3ccc(Cl)cn3)c2cn1	inactive	–
CC(C)=CCC/C(C)=C/CO	inactive	–
CCOC(=O)CC(CC(=O)OCC)(OC(C)=O)C(=O)OCC	inactive	–
Cc1ccc(C)c(O)c1	inactive	–
CCCCCCCCCCCCCCCO	inactive	–
CC[C@H]1OC(=O)[C@H](C)[C@@H](O[C@H]2C[C@@](C)(OC)[C@@H](O)[C@H](C)O2)[C@H](C)[C@@H](O[C@@H]2O[C@H](C)C[C@H](N(C)C)[C@H]2O)[C@](C)(O)C[C@@H](C)C(=O)[C@H](C)[C@@H](O)[C@]1(C)O	inactive	–
CC(C)CCO	inactive	–
CC(C)CCCCCCOC(=O)c1ccc(C(=O)OCCCCCCC(C)C)c(C(=O)OCCCCCCC(C)C)c1	inactive	–
Cc1c(-c2cccnc2)c2ccccc2n1CCCCC(=O)O	inactive	–
CCCCC(CC)COC(=O)c1ccc(C(=O)OCC(CC)CCCC)cc1 (centres undefined)	inactive	–
CCCCCCCCO	inactive	–
O=C(O)CCN(C1(C(=O)NO)CCCC1)S(=O)(=O)c1ccc(Oc2ccc(F)cc2)cc1	inactive	–
COc1cccc(-c2ccc(/C=C\CN3CCCCCC3)cc2Cl)c1	inactive	–
CC(C)=CCC/C(C)=C\CO	inactive	–
